CHX counter: counter-screen hit for Shiga toxin inhibitors, cycloheximide. 300,000 tested, 12% active. max response, %. cell reporter, cycloheximide protein synthesis inhibition counterscreen. AID 2314; in the data active = max response mostly above about 13%, no sharp cut-off; inactive = mostly below about 14%; note: read at 38.3 µM for the half of the compounds with a filed dose
Pf growth 96h: P. falciparum growth inhibition at 96 hour, primary screen for plastid delayed-death inhibitors. P. falciparum luciferase reporter growth, 96 h. Potency, µM (highest dose often 28.7 µM), actives largely listed as inhibitors. 320,000 tested, 6.9% active
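P. falciparum expressing integrated firefly luciferase, in erythrocytes at 2% hematocrit, 0.05% parasitemia, incubated with compounds 96 h at 37 C, 5% CO2. Growth inhibition read as loss of luminescence; two-generation exposure targets delayed-death apicoplast inhibitors.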
NS1 function inh: inhibitors of influenza NS1 protein function | Potency, µM (series often up to 46.1 µM) | 270,000 tested, 0.4% active | AID 2326; calls by dose curve; note: actives are rising curves; nearly all actives have a fitted effect of over 50% in size
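Growth recovery, yeast-based: influenza A NS1 expressed in S. cerevisiae causes slow growth, and suppressors are detected by OD600. The parent strain without NS1 is used as positive control.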
Shiga inhibitor: inhibitors of Shiga toxin in Vero cells | AID 2315 | 290,000 tested, 9.2% active | Vero cells, Shiga toxin protein synthesis inhibition reporter | inhibition, % at 38.7 µM; in the data active = inhibition mostly above about 28%, no sharp cut-off; inactive = mostly below about 43%
Pf growth 48h: P. falciparum growth inhibition at 48 hours (one generation) | Potency, µM (highest dose often 28.7 µM), usual class: inhibitors | AID 504832 | 310,000 tested, 5.9% active | P. falciparum luciferase growth in erythrocytes, 48 h
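Luciferase-expressing P. falciparum in infected erythrocytes (2% hematocrit, 0.1% parasitemia final) in RPMI 1640/0.5% Albumax were exposed to compound for 48 hours at 37 C, 5% CO2; growth read as luminescence.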
Giardia FBPA inh: inhibitors of Giardia lamblia fructose-1,6-bisphosphate aldolase; Potency, µM (doses to about 59.6 µM), most hits filed as inhibitors; purified Giardia FBPA; 290,000 tested, 0.71% active; AID 2451; note: nearly all actives have a fitted effect of over 55% in size
Target sequence (A8B2U2 whole entry, looked up): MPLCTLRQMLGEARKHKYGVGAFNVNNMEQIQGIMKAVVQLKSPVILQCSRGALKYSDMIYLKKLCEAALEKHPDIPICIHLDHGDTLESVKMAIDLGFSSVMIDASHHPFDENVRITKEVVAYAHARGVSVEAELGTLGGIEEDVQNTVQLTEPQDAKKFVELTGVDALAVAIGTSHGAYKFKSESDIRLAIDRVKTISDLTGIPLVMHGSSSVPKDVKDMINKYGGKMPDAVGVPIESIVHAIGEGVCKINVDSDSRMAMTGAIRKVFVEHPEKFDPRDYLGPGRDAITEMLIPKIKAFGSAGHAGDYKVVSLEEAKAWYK
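40 nM FBPA preincubated 10 min at RT with compound (up to 57.5 uM final), then substrate plus GAPDH/TPI/NAD/arsenate coupling and diaphorase/resazurin added. Fluorescence read after 20 min at RT, 525/598 nm.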
Hits are given with their value; 0 = inactive; ? = inconclusive; - = not tested or not shown; [ ] = dose if it differs, or a comment. Sampled rows, rich in hits. Any-hit rate of the full collection: about 21%. Unless noted, calls come from the whole dose curve; as a rule, active = well fitted curve in the direction sought with a large enough effect; inconclusive = small, poorly fitted or top-dose-only effect, or another doubt; inactive = no such curve, though single readings can be large; an effect the other way counts as inactive or inconclusive.

SMILES	CHX counter	Pf growth 96h	NS1 function inh	Shiga inhibitor	Pf growth 48h	Giardia FBPA inh
C=C1CCC(OC(C)=O)/C(C)=C/CC2[C@H]1CC2(C)C (stereo partly specified)	-	-	-	-	-	0
CC(=O)Nc1ccc(N/C=C/C(=O)c2ccco2)cc1	59.2	0	0	75.6	0	?
O=C(NCCC1=CCCCC1)c1ccc(CN2CCOCC2)cc1	40	0	0	45	0	0
Cc1ccc2c(c1)C1CN(C)CCC1N2C(=O)c1ccco1 (stereo unspecified)	0	-	?	0	0	0
CCCCN(C)C(=O)CNC(=O)c1nn(-c2ccc(OC)cc2OC)c(=O)c2ccccc12	0	?	0	0	?	0
N#Cc1ccc(OCC(=O)Nc2ccc(N3CCCC3)cc2)cc1	-	0	-	-	0	-
COc1ccc(N(CC(=O)NCCc2ccc(C)cc2)S(=O)(=O)c2c(C)noc2C)cc1	0	0	0	0	0	-
O=C(NCCO)C(=O)Nc1cc2c3c(c1)CCN3C(=O)CC2	0	0	0	0	0	0
O=C(O)Cc1csc(-c2ccccc2)n1	0	0[1.15 µM]	0	0	0	0
CC(=O)Nc1ccc2c(c1)OCCO2	0	0	0	0	0	-
OCC1OC(c2ccc3c(c2)OCO3)C=CC1Oc1cc(Cl)cc(Cl)c1 (stereo unspecified)	-	-	-	-	-	0[12.9 µM]
CCC(Oc1ccc(C)cc1)C(=O)Nc1ccc(S(=O)(=O)Nc2cc(C)on2)cc1 (stereo unspecified)	0	8.28µM	0	0	0	0
Cc1ccc(S(=O)(=O)N2CCN(C(=O)COC(=O)c3cccc(Cl)c3)CC2)c(C)c1	-	0	-	-	0	-
O=C(Nc1nc(-c2cccc3ccccc23)cs1)c1ccc2c(c1)S(=O)(=O)c1ccccc1C2=O	21	0	0	62	0	0
COc1ccc(-n2cc(CN(C)CCO)c(-c3cccc(F)c3)n2)cc1	54	0	0	107	?	0
O=C(Cc1ccc(-c2ccccc2)cc1)NCc1cccnc1	0	0	0	0	0	0
Cc1ccc(NC(=O)CN(C)C(=S)NC2CC2)cc1	0	0[5.75 µM]	-	0	?	0
Cc1ccc2nc(NC(=O)c3ccc(NS(=O)(=O)c4cccs4)cc3)sc2c1	29.0	0.465µM	0	0	?	0
O=C(NCCn1ccc2ccccc21)c1ccc2c(c1)OCO2	39.5	0	0	63.7	0	0
O=C(NCc1ccccc1)c1sc(=S)n2c1[nH]c(=O)c1ccccc12	0	13µM	0	0	0	-
O=C(CC(Cc1ccccc1)C(=O)O)Nc1ccc(Cl)c(Cl)c1 (stereo unspecified)	0	?	0	0	0	0
O=C1c2ccccc2C2=Nc3ccccc3SC(c3cccc(F)c3)C12 (stereo unspecified)	0	?	0	0	0.59µM	0
CCCCCC(=O)Nc1nc(C)c(-c2csc(Nc3ccc(Cl)cc3)n2)s1	0	?	0	0	15µM	0
Cc1cc(CNC(=S)Nc2ccc(Br)cc2Cl)nn1C	0	0	0	0	0	0
CCCCc1ccc(NC(=O)CSc2nnc(C)c(=O)n2N)cc1	0	?	0	0	?	0
SMILES	CHX counter	Pf growth 96h	NS1 function inh	Shiga inhibitor	Pf growth 48h	Giardia FBPA inh
CC1=C(C(N)=O)C(c2cccs2)n2nc(-c3cccc(C)c3)nc2N1 (stereo unspecified)	0	10µM	0	0	0	0
O=C(Nc1cccc(Br)c1)c1ccc2c(c1)SC1=NS(=O)(=O)CCN12	-	11.7µM	-	-	11.7µM	-
COc1ccc(-c2cccc(-c3cc(=O)oc4cc(OC)c(OC)c(OC)c34)c2)cc1	0	-	-	0	-	0
CC1CCN(C(=O)CCc2nnc3ccc(NCCCN4CCCC4=O)nn23)CC1	0	?	0	0	0	0
CCOCCn1c(N2CCCN(C)CC2)nc2ccccc21	-	?	-	-	0	-
O=C(CC1C(=O)NCCN1Cc1ccc(-c2ccccc2)cc1)NC1CCC1 (stereo unspecified)	0	0	0	0	?	0
COc1ccc(NCc2nnc(SCC(=O)Nc3ccc(OC)cc3)n2C)cc1	0	0	0	0	0	0
CC(CCC(=O)O)C1CCC2C3CC[C@H]4CC(O)CC[C@@]4(C)C3CC(O)[C@]12C (stereo partly specified)	-	-	-	-	-	0
